From PubChem BioAssay
Hits are enriched below; roughly 2.4% of the tested compounds scored in any of these assays.
AmpC nodet inh = Promiscuous and Specific Inhibitors of AmpC Beta-Lactamase (assay without detergent); AmpC nitrocefin hydrolysis, absorbance 480 nm, no detergent; P00811; AID 585, 2007; hit rate 1.8% among 71,000; Potency, µM (highest dose often 28.7 µM)
Target sequence (P00811 whole entry, looked up): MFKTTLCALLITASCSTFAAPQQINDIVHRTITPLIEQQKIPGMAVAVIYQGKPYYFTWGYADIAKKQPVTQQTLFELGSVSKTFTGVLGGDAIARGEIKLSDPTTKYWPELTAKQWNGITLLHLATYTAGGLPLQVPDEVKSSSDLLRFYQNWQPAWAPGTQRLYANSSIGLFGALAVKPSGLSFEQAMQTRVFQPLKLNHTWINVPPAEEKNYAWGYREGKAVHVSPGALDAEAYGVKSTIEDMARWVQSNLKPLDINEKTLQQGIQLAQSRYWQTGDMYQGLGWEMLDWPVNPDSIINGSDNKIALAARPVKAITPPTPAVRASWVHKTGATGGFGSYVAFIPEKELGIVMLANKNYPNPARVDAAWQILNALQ
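AmpC in 20 mM phosphate buffer pH 7.0 was preincubated 15 min at room temperature with compounds. Nitrocefin (800 uM stock) was then added and hydrolysis followed at 480 nm every 20 s for 4 min.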
LT uptake inh = qHTS Assay for Anthrax Lethal Toxin Internalization; Cells, anthrax lethal toxin internalization, FRET ratio (460/530); Potency, µM (highest dose often 40 µM), actives largely listed as inhibitors; hit rate 0.67% among 70,000; AID 912, 2007; note: nearly all actives have a fitted effect of over 50% in size
SmPrx2 inh = Schistosoma Mansoni Peroxiredoxins (Prx2). Schistosoma mansoni peroxiredoxin 2 (Prx2). S. mansoni Prx2 activity coupled to TGR/GSH (TGR is thioredoxin glutathione reductase), NADPH fluorescence loss, qHTS. Potency, µM. hit rate 0.07% among 65,000
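Activity is read as the drop in NADPH fluorescence (365/450 nm), recorded every 30 sec for 8 min after H2O2 addition. Prx2 is coupled to TGR-driven NADPH oxidation through glutathione, in phosphate buffer pH 7.4.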
AmpC det inh = Promiscuous and Specific Inhibitors of AmpC Beta-Lactamase (assay with detergent); P00811; AID 584, 2007; Potency, µM (highest dose often 28.7 µM); hit rate 0.09% among 71,000; purified AmpC, nitrocefin hydrolysis with detergent; active = well fitted curve in the direction sought with a large enough effect; inconclusive = small, poorly fitted or top-dose-only effect
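E. coli AmpC (5.3 nM) in 20 mM phosphate pH 7.0 with 0.01% Triton X-100, preincubated 15 min RT with compound; nitrocefin (2 uL of 800 uM stock) hydrolysis followed by 480 nm absorbance every 20 s over 4 min.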
Hits are given with their value; n = inactive; u = inconclusive; x = no result shown; ! = a repeat was not active; [ ] = remark or other dose. Unless noted, calls come from the whole dose curve.

SMILES | AmpC nodet inh | LT uptake inh | SmPrx2 inh | AmpC det inh
CC1=CS/C(=C(/C#N)C(=O)N2CCCCC2)N1c1ccccc1 | n | n | x | n
CCn1c(SCC(=O)c2cc(OC)ccc2OC)nnc1-c1ccncc1 | n | x | n | n
CCN1CCCC1CNC(=O)CSc1cc(=O)n(CC)c2ccccc12 (stereo not drawn) | n | n | n | n
CCc1nnc(NC(=O)CSc2nnc(CSc3nc(C)cc(C)n3)o2)s1 | n | n | n | n
CCCOc1nc2c(c(=O)n(C)c(=O)n2C)n1CCC | n | n | n | n
CCOc1ccc(N(CC(=O)N2CCCC2)S(=O)(=O)c2c(C)noc2C)cc1 | 4µM[single pt active] | n | n | n
CCN(CC)c1ccc(NC(=O)CSc2nc3ccccc3c(=O)[nH]2)cc1 | 10µM[single pt active] | n | n | n
COc1ccc(NC(=O)c2ccccc2C)c(OC)c1 | n | n | x | n
CC(C)CC(NS(=O)(=O)c1ccc2c(c1)oc(=O)n2C)C(=O)NC1CCCc2ccccc21 (stereo not drawn) | 4µM[single pt active] | n | n | n
O=C(Cn1ncc2c1-c1ccccc1OC2)N(Cc1ccco1)C1CCCCC1 | n | n | n | n
O=C(Nc1ccc2c(c1)OCO2)c1ccc(COc2ccc3c(c2)CCC3)o1 | n | 6.3µM | n | n
CCOC(=O)c1cnc2c(C(F)(F)F)cccc2c1N1CCOCC1 | n | n | n | n
CC(C)n1nnnc1SCC(=O)NCc1cccs1 | n | u | n | n
CC1CCN(S(=O)(=O)c2ccc(NC(=O)Cn3nnc(-c4ccccc4)n3)cc2)CC1 | n | u | n | n
Cc1cnc(CNc2ccnc(-c3cccc(C#N)c3)n2)cn1 | n | u | n | n
O=C(CCCOc1ccccc1)Nc1nnc(C2CCCO2)s1 (stereo not drawn) | 10µM[single pt active] | n | n | n
N#C/C(=C\c1ccc(O)c(O)c1)C(N)=S | n | 25µM! | u | n
COc1ccc(-c2noc(-c3ccc(Br)o3)n2)cc1OC | n | u | n | n
COc1cc(NC(=O)c2ccc(Cl)cc2)c(OC)cc1NC(=O)CN1CCOCC1 | n | 12.6µM | n | n
Cn1c(Cn2c(=O)sc3ccccc32)nnc1SCC(=O)N1CCCCCC1 | 4µM[single pt active] | u | n | n
O=C(CSC1=NCCN1)NC12CC3CC(CC(C3)C1)C2 | n | n | n | n
Cc1ccc(-n2ncc3c(=O)[nH]c(SCC(=O)N4CCN(c5ccccc5)CC4)nc32)cc1 | 12.6µM[single pt active] | n | n | n
CC(=O)c1ccc(OCC(O)CN2C(C)(C)CC(O)CC2(C)C)cc1 (stereo not drawn) | 4µM[single pt active] | n | n | n
Cc1ccc(-c2nc(CS(=O)CC(=O)NCc3ccccn3)c(C)o2)cc1 (stereo not drawn) | 4µM[single pt active] | n | n | n
COc1ccc(-n2cnnc2SCc2cnc(-c3ccccc3)s2)cc1 | n | n | n | n
SMILES | AmpC nodet inh | LT uptake inh | SmPrx2 inh | AmpC det inh
CO[C@]1(NC(=O)CSCC#N)C(=O)N2C(C(=O)O)=C(CSc3nnnn3C)CS[C@H]21 | 7.9µM![single pt active] | u | n | u
CC(=O)N1CCN(c2ccc(S(=O)(=O)N3CCCCC3)cn2)CC1 | n | n | n | n
CCOC(=O)C1=C(CS(=O)(=O)c2ccc(F)c(C)c2)NC(=O)NC1c1ccc(O)c(O)c1 (stereo not drawn) | 4µM[single pt active] | n | n | n
O=C(CSc1nc(-c2ccc(F)cc2)cs1)NC(=O)NCc1ccco1 | 3.2µM | n | n | n
O=C(Nc1ccc2c(c1)OCO2)c1cnn2c1NC(c1ccco1)CC2C(F)(F)F (stereo not drawn) | n | n | n | n
O=C(NC1CCCc2ccccc21)C1CCN(c2c(N3CCCC3)c(=O)c2=O)CC1 (stereo not drawn) | 4µM[single pt active] | n | n | n
CC(C)COC(=O)c1ccccc1C(=O)OCC(C)C | n | u | x | n
O=C(NC1CCCC1)C1CCCN(S(=O)(=O)c2cccc3cccnc23)C1 (stereo not drawn) | 3.2µM[single pt active] | n | n | n
Cc1ccc(-c2csc(NC(=O)c3ccno3)n2)cc1 | 7.9µM | n | n | n
CCOC(=O)N1CCN(c2c(NCc3cccs3)c(=O)c2=O)CC1 | 4µM[single pt active] | n | n | n
Cc1ccccc1N1C(=O)c2ccccc2C1Nc1cccnc1 (stereo not drawn) | 4µM[single pt active] | n | n | n
COc1cccc(-c2nccc(NCCc3c[nH]c4ccc(OC)cc34)n2)c1 | n | 13µM | n | n
